Screens (PubChem BioAssay)
OPRM1-OPRD1 ag: agonists of OPRM1-OPRD1 heterodimerization, primary screen, cell-based, luminescence; AID 504326, 2011; activation, % at 9.3 µM; Mu-type opioid receptor (Homo sapiens) + Delta-type opioid receptor (Homo sapiens), …; actives 0.3% (n = 340,000); cells; in the data active = activation above about 18%
V-ATPase pHluor: regulators of yeast V-ATPase proton pumping, primary screen, pHLuorin cytosolic pH fluorescence; actives 0.37% (n = 350,000); S. cerevisiae; response, % at 10 µM; in the data active = response mostly above about 7.3%, no sharp cut-off; inactive = mostly below about 5.4%; also: actives read high
OPRM1-OPRD1 inv: inverse agonists of MOR-DOR heterodimerization, primary screen, cell-based, luminescence; Mu-type opioid receptor (Homo sapiens) + Delta-type opioid receptor (Homo sapiens), …; cell-based MOR-DOR heterodimer luminescence, inverse agonism; inhibition, % at 9.3 µM; actives 0.21% (n = 340,000); AID 504357, 2011; in the data active = inhibition above about 22%, passing the limit was not always enough
HTR5A ag ctr: HTR5A agonists in luminescence cell assay, primary screen, counter-screen for OPRM1-OPRD1 heterodimer agonist project, full-deck HTS; cell-based; actives 0.61% (n = 340,000); activation, % at 9.3 µM; AID 504692, 2011; in the data active = activation mostly above about 9.5%, no sharp cut-off; inactive = mostly below about 7.6%
Target sequence (P47898 whole entry, looked up): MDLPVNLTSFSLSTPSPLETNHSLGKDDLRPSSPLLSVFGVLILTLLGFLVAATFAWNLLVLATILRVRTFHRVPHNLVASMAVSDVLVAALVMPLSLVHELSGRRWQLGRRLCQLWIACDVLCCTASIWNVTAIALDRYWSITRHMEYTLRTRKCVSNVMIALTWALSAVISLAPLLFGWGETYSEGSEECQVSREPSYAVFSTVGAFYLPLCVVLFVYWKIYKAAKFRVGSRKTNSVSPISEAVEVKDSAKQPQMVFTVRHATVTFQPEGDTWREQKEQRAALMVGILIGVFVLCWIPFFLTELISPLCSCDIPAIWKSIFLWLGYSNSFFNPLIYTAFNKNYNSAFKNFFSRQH
MIN6 prolif-1: inducers of MIN6 beta-cell proliferation, primary screen, ATP luminescence, uHTS | MIN6 cells proliferation, ATPlite luminescence, 48 h; cells starved in 0.2% serum; 100% = growth in 10% serum | proliferation, % at 10 µM | actives 0.29% (n = 330,000);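 active = compounds whose signal lies at least 3.5 SD above the mean of all wells on their plate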
HTR5A inv ctr: HTR5A inverse agonists in luminescence cell assay, primary screen, counter-screen for OPRM1-OPRD1 heterodimer inverse agonist project, full-deck HTS; 5-hydroxytryptamine receptor 5A (Homo sapiens), P47898; HTR5A cell line, inverse agonism; AID 504634, 2011; actives 0.083% (n = 340,000); inhibition, % at 9.3 µM; in the data active = inhibition mostly above about 23%, no sharp cut-off; inactive = mostly below about 18%
MIN6 prolif-2: inducers of beta-cell proliferation in MIN6, confirmation, MIN6 cells, mouse | 920 tested, under 10 active | proliferation increase, % at 50 µM | ATPlite luminescence, 48 h; cells kept in 0.2% serum; scaled between 0.2% and 10% serum | AID 463095, 2010 | shares compounds with MIN6 prolif-1;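 active = proliferation increase above 40% at any of the four tested concentrations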
A number is an active result; - = inactive; . = no result shown. This is a sample that favours compounds with a hit; in the whole collection about 1.7% have one here.

SMILES	OPRM1-OPRD1 ag	V-ATPase pHluor	OPRM1-OPRD1 inv	HTR5A ag ctr	MIN6 prolif-1	HTR5A inv ctr	MIN6 prolif-2
CCN1CCN(C(=O)C2CCN(S(=O)(=O)c3ccc(SC)cc3)CC2)CC1	-	-	-	-	16	-	-
COc1ccc(CCC(C)N(C)Cc2ccccc2)cc1 (stereo not drawn)	-	-	-	-	6.6	-	-
CC1Cc2nc(SCC(=O)OCc3ccccc3)n(C)c(=O)c2S1 (stereo not drawn)	-	-	-	-	15	-	-
Cn1nc(-c2ccccc2)cc1NC(=O)c1cccs1	-	-	-	-	-	-	.
CCOc1ccccc1N1CCN(C(=O)c2cc3c(s2)CCC3)CC1	-	-	-	-	-	-	.
COCCCNC(=S)NCCCNc1nc2cc3c(cc2cc1C#N)OCO3	-	-	-	-	5.8	-	-
COC1=CC(=O)OC12CCCCC2	-	-	-	-	8.2	-	-
O=C(CN1C(=O)S/C(=C/c2cccs2)C1=O)N1CCCC1	-	-	-	-	10.0	-	-
COc1ccc(S(=O)(=O)N2CCCCCC2)cc1C(=O)N(C)CC(=O)Nc1cc(C)ccc1C	-	-	-	-	-	-	.
CC1CCC(n2c(=S)[nH]c3ccccc3c2=O)CC1 (stereo not drawn)	-	-	-	-	11	-	-
CC(c1nccs1)N(C)c1nc2nonc2nc1NC1CC1 (stereo not drawn)	-	-	-	-	-	-	.
C/C(=N/NS(=O)(=O)c1ccc(C(C)(C)C)cc1)c1ccc2c(c1)OCO2	-	-	-	-	-	-	.
CN(c1nc2nonc2nc1NC1CC1)C1CCOC1 (stereo not drawn)	-	-	-	-	7.6	-	-
O=C(Nc1ccccc1F)NC1CCCc2ccccc21 (stereo not drawn)	-	-	-	-	7.2	-	-
CCCCOC(=O)Cn1c(=O)n(CC(=O)OCCCC)c2ccccc21	-	-	-	-	-	-	.
O=[N+]([O-])c1ccc(-n2nnnc2CN2CCOCC2)cc1	-	-	-	-	-	-	.
O=C(c1ccc(Br)c([N+](=O)[O-])c1)N1CCN(Cc2ccccc2)CC1	-	-	-	-	-	-	.
CCOc1ncccc1C(=O)OC(C)C(=O)Nc1ccc(N2CCOCC2)cc1 (stereo not drawn)	-	-	-	-	10.1	-	-
CCN(CC)S(=O)(=O)c1cccc(-c2nnc(SCCOc3ccccc3)o2)c1	-	-	-	-	-	-	.
Nc1nc(N)nc(-c2cc(F)ccc2O)n1	-	-	-	-	14	-	-
Cc1ccc(NC(=O)c2ncn(CCCN3CCN(c4ncccn4)CC3)n2)cc1C	-	-	-	-	.	-	.
O=C(CN(c1ccccc1)S(=O)(=O)c1ccccc1[N+](=O)[O-])Nc1cccnc1	-	-	-	-	5.5	-	-
CCCc1nnc(NC(=O)CCC(=O)N2CCN(S(=O)(=O)c3ccc(C)cc3)CC2)s1	-	-	-	-	-	-	.
O=[N+]([O-])c1ccc(-n2nnnc2CN2CCCCC2)cc1	-	-	-	-	9.3	-	-
CC(C)CC(c1nnnn1C1CCCC1)N1CCC(C(N)=O)CC1 (stereo not drawn)	-	-	-	-	-	-	.
SMILES	OPRM1-OPRD1 ag	V-ATPase pHluor	OPRM1-OPRD1 inv	HTR5A ag ctr	MIN6 prolif-1	HTR5A inv ctr	MIN6 prolif-2
CCCn1cnc2scc(-c3ccc(C)cc3)c2c1=O	-	-	-	-	14	-	-
COCCn1c(SCC(=O)Nc2cc(C)on2)nc2ccccc2c1=O	-	-	-	-	-	-	.
CC(C)(C)n1ncc2c(=O)n(CC(=O)N3CCCC3)cnc21	-	-	-	-	-	-	.
Cn1c(=O)[nH]c(=O)c2c1nc1n2CCCN1CCc1ccccc1	-	-	-	-	7.2	-	-
Cc1cccc(OCCN2C(=O)c3ccccc3C2=O)c1	-	-	-	-	-	-	.
CCN(C(=O)c1cccs1)c1nc(-c2ccc(OC)cc2)cs1	-	-	-	-	-	-	.
O=c1onc(-c2ccccc2)n1Cc1ccc([N+](=O)[O-])cc1	.	-	.	.	.	.	.
Cc1cccc2c1N(C)C(=O)C2=O	-	-	-	-	-	-	.
CC(C)c1c(C(=O)N/N=C/C=C/c2ccccc2)nnn1-c1nonc1N	-	-	-	-	12	-	-
COc1ccccc1CCN1CCCC(CN(C)Cc2ccc(OCCO)cc2)C1 (stereo not drawn)	-	-	-	-	5.8	-	-
CC(C)c1cc(=O)[nH]c(N2CCN(Cc3ccc4c(c3)OCO4)CC2)n1	-	-	-	-	8.7	-	-
COc1ccc(OC)c(NC(=O)c2ccccc2NS(=O)(=O)c2cccc3cccnc23)c1	-	-	-	-	5.4	-	-
CCc1ccc(NC(=O)C2=CC=CN3CCS(=O)(=O)N=C23)cc1	-	-	-	-	11	-	-
O=C(CCNS(=O)(=O)c1ccccc1C(F)(F)F)NCCCSc1ccccc1	-	-	-	-	-	-	.
OCC1(CCc2ccccc2)CCN(Cc2cc(Cl)ccc2O)CC1	-	-	-	-	-	-	.
C=CCOn1c(=O)c(-c2ccc(Br)cc2)[n+]([O-])c2ccccc21	-	-	-	-	8.9	-	-
O=C(NCc1ccc2c(c1)OCO2)C1CCC(=O)N1C1CCCC1 (stereo not drawn)	-	-	-	-	-	-	.
CCOc1ccc(-c2noc(-c3cccnc3)n2)cc1OCC	.	-	.	.	-	.	.
Cc1cccc(NC(=O)c2cc(-c3cc(C)c(C)cc3O)n[nH]2)c1	-	-	-	-	-	-	.
CC(C)=CCOc1ccc([C@@H]2COc3c(ccc4c3C=CC(C)(C)O4)C2)c(O)c1	-	-	-	-	-	-	.
CCOc1ccc(CCNC(=O)CCCn2c(=O)c3cccn3c3cccnc32)cc1OCC	-	-	-	-	17	-	-
CCCCN(C)CCN1C(=O)C2C(C(=O)Nc3ccc(C)cc3)C3C=CC2(O3)C1C(=O)NC1CCCCC1 (stereo not drawn)	-	-	-	-	-	-	.
CC(Sc1nnc(-c2ccncc2)n1C)C(=O)Nc1ccc(N2CCOCC2)cc1 (stereo not drawn)	-	-	-	-	-	-	.
O=C1NC2(CCCCCC2)C(=O)N1Cc1ccccc1Br	-	-	-	-	-	-	.
C=CCSc1nc2c(c(=O)[nH]c(=O)n2C)n1C/C=C(/C)Cl	-	-	-	-	6.7	-	-
CCN(CC(=O)Nc1ccc2c(c1)OCCO2)C(=O)c1ccc(Cl)cc1Cl	-	-	-	-	-	-	.
